Compound activity deposited in PubChem BioAssay by National Center for Advancing Translational Sciences (NCATS).
Rab9 promoter act = qHTS Assay for Rab9 Promoter Activators | Huh7 Rab9 promoter-luciferase reporter, luminescence, 24 h | Potency, µM (highest dose often 9.22 µM), for inactives: top-dose activation, negative = inhibition, actives largely listed as activators | hit rate 2.8% among 320,000 | AID 485297, 2010; note: % of control where 0% means no effect; nearly all actives have a fitted effect of over 60% in size
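Luciferase signal after 10 min detection reagent at ambient indicates Rab9 promoter upregulation; stably transfected Huh7 cells were treated 24 h with compound in DMSO at 37 °C, 5% CO2.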
FLuc modulator = qHTS profiling assay for firefly luciferase inhibitor/activator using purifed enzyme and Km concentrations of substrates (counterscreen for miR-21 project). Luciferin 4-monooxygenase (Photinus pyralis), P08659. purified FLuc, Km substrates, luminescence inhibition. Potency, µM (top dose mostly 57.5 µM), for inactives: top-dose activity change, negative = inhibition, hits mostly inhibitors. hit rate 6.9% among 360,000;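 note: plate controls were vehicle for no effect and reference inhibitor for full effect; nearly all actives have a fitted effect of over 55% in size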
Target sequence (P08659 whole entry, looked up): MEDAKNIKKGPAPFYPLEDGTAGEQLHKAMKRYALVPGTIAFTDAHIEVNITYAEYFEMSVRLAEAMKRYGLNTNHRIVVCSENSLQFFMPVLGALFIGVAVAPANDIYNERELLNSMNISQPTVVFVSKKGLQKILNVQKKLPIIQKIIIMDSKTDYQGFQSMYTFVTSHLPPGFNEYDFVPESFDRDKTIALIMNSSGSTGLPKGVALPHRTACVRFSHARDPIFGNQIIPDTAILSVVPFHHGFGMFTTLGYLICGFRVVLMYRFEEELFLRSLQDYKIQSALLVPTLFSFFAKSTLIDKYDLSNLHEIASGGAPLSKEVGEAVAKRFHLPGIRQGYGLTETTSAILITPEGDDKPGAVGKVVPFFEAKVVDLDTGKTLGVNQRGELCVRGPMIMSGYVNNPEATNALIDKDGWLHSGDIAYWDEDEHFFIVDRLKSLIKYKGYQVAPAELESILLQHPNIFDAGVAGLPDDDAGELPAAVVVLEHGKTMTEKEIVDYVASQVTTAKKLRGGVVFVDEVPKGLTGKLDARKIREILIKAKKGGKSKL
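Biochemical qHTS of compounds, final roughly 60 µM downward over six points, against 10 nM purified firefly luciferase using Km concentrations of substrates (10 uM D-luciferin, 10 uM ATP) in Tris acetate pH 7.5 buffer; luminescence output.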
ELG1 genotoxic = qHTS screen for small molecules that induce genotoxicity in human embryonic kidney (HEK293T) cells expressing luciferase-tagged ELG1 | hit rate 1.3% among 330,000 | HEK293T ELG1-luciferase reporter, luminescence, 16 h | Potency, µM (doses to about 46 µM), for inactives: top-dose activity change, positive = activation, usual class: activators; note: % of control where 0% means no effect; nearly all actives have a fitted effect of over 60% in size
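Quantitative HTS format in 1536-well plates. HEK293T ELG1-luciferase reporter cells receive test compound and are incubated 16 hr at 37 °C, 5% CO2; ONE-Glo added, 30 min room temperature, then luminescence read.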
Luc counter = Counterscreen for Luciferase (Kinase-Glo TM) Inhibition; Luciferin 4-monooxygenase (Photuris pensylvanica), Q27757; Potency, µM (doses to about 38.3 µM), for the others: top-dose activity change, negative = inhibition, hits mostly inhibitors; hit rate 0.28% among 200,000; Kinase-Glo luciferase, ATP luminescence, 8 min; note: % is set by controls: 0 for no effect and ±100 for the full control effect; nearly all actives have a fitted effect of over 60% in size
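Kinase-Glo luciferase light output from ATP and luciferin was measured with 10 uM ATP, within the enzyme's linear range. Buffer: 50 mM imidazole pH 7.2, 50 mM KCl, 7 mM MgCl2, 0.01% Tween 20, 0.05% BSA; luminescence read after 8 min at ambient temperature.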
SMN2 splice enh = qHTS Assay for Enhancers of SMN2 Splice Variant Expression; Potency, µM (top dose mostly 46.1 µM), for the others: at the highest dose activity change, positive = activation, usual class: activators; hit rate 2.8% among 210,000; HEK293 SMN2-luciferase splicing reporter, luminescence, 30-36 h; note: % of control where 0% means no effect; nearly all actives have a fitted effect of over 55% in size
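HEK293 cells carry an SMN2 minigene-luciferase reporter in which exon 7 inclusion puts luciferase in frame. Cells were seeded at 2000 cells/well, attached for 10-12 hours, then exposed to compounds for 30-36 hours at 37C before ONE-Glo luminescence.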
NPC1 prom act = qHTS Assay for NPC1 Promoter Activators; Huh7 NPC1 promoter luciferase reporter, 24 h; Potency, µM (doses to about 9.22 µM), for the others: at the highest dose activation, hits mostly activators; hit rate 2.4% among 320,000; note: % of control where 0% means no effect; nearly all actives have a fitted effect of over 60% in size
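Luminescence read-out of NPC1 promoter-driven luciferase in stably transfected Huh7 cells; compounds delivered in DMSO and left 24 h at 37C, 5% CO2, qHTS titration format.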
Numbers without * were called inactive; ? = inconclusive; nt = no result shown. Sampled rows, rich in hits. Any-hit rate of the full collection: about 7.4%. Calls come from the whole dose curve; as a rule, active = well fitted curve in the direction sought with a large enough effect; inconclusive = small, poorly fitted or top-dose-only effect, or another doubt; inactive = no such curve, though single readings can be large; an effect the other way counts as inactive or inconclusive. Potency is the fitted concentration of half-maximal effect.

SMILES	Rab9 promoter act	FLuc modulator	ELG1 genotoxic	Luc counter	SMN2 splice enh	NPC1 prom act
COC(=O)C1CN(C(=O)COc2cccc(C)c2C)c2ccccc2O1 (stereo not given)	-1.7%	?	-1.2%	nt	nt	-4.0%
O=C(Nc1ccn(Cc2ccccc2)n1)c1ccc2c(c1)OCO2	2.82µM*	5.36µM*	18.9%	-1.4%	?	?
CC(C)(C)n1ncc2c(=O)n(CC(=O)NCc3ccccc3)cnc21	?	4.78µM*	?	0.3%	2.82µM*	0.447µM*
Brc1ccc(-c2csc(/N=C/N3CCOCC3)n2)cc1	?	15.1µM*	18.4µM*	3.5%	8.7%	?
CCC(=O)Nc1nc2ccc(NC(C)=O)cc2s1	?	?	?	8.4%	18.3%	23.9%
COc1ccccc1NS(=O)(=O)c1cccc(C(=O)N/N=C(\C)c2cccnc2)c1	2.4%	1.6%	1.4%	nt	nt	-0.6%
COc1ccccc1CC(=O)Nc1ccc2nc(C)sc2c1	21.0%	16.9µM*	?	nt	nt	17.0%
COc1ccc(C(=O)Nc2nnc(SCC(=O)NC3CC3)s2)cc1	2.51µM*	1.2µM*	?	nt	nt	1.41µM*
Cn1cnnc1SCC(=O)Nc1ccc2nc(SCc3ccccc3Cl)sc2c1	26.0%	16.9µM*	4.8%	-2.8%	-13.3%	16.3%
CCOC(=O)c1sc(NC(=O)c2ccco2)c(C#N)c1C	-2.1%	13.5µM*	-1.8%	0.5%	-2.6%	0.0%
O=C(OCc1ccccc1)c1cccc(-c2nnc(-c3ccccc3)o2)c1	?	-18.7%	?	-4.0%	?	1.58µM*
CCC(=O)Nc1ccc(NC(=O)c2cccc(OC)c2)nc1	2.24µM*	10.7µM*	?	-7.3%	11.2µM*	?
CC1(C)CC(=O)c2ccc(OCc3ccc([N+](=O)[O-])cc3)cc2O1	2.51µM*	6.01µM*	?	nt	nt	2.51µM*
Cn1c(SCc2ccc(Cl)cc2)nnc1-c1ccc2nonc2c1	-3.8%	1.4%	-2.7%	nt	nt	-0.4%
COc1ccc(-c2nc(Cn3c(SCc4ccccc4F)nc4ccncc43)c(C)o2)cc1	12.4%	-13.8%	?	-2.2%	-12.7%	4.4%
COc1ccc(-c2csc(/C(C#N)=C\c3ccc(O)c([N+](=O)[O-])c3)n2)cc1OC	-1.1%	15.1µM*	-6.3%	nt	nt	7.3%
CCC(=O)OCCCCCCOc1ccc(C(=O)O)cc1	-2.4%	3.7%	4.3%	2.3%	-6.2%	0.3%
O=C(N/N=C/c1ccc2c(c1)OCO2)c1ccc(NS(=O)(=O)c2cccs2)cc1	17.6%	9.53µM*	3.7%	-1.3%	13.4%	9.2%
O=S(=O)(Cc1noc(-c2ccc(Cl)cc2)n1)Cc1ccco1	25.7%	?	7.5%	nt	nt	20.9%
O=C(OCC(=O)c1ccc[nH]1)C1=COCCO1	1.1%	-12.9%	3.7%	nt	nt	-1.8%
Nc1ccccc1C(=O)Nc1cccc2ccccc12	2.82µM*	19µM*	?	nt	nt	3.16µM*
CCc1ccc(CNC(=O)C(=O)NCC2CCCO2)cc1 (stereo not given)	-7.4%	-1.4%	3.4%	1.0%	nt	-0.7%
O=C(c1ccccc1)c1ccc(OC(=O)C2CCCCC2)cc1	-5.4%	13.5µM*	1.5%	nt	nt	0.5%
Cc1cc(/C=C2\SC(=S)N(Cc3ccco3)C2=O)c(C)n1-c1ccccc1	3.55µM*	3.01µM*	5.17µM*	-6.0%	nt	?
O=C(Nc1cccc(-c2nc3ncccc3o2)c1)c1sc2cc(Cl)ccc2c1Cl	16.0%	-11.7%	?	-0.8%	-8.6%	4.7%
CCOC(=O)c1sc2nc(CC(=O)OC)nc(NCc3ccco3)c2c1C	-2.7%	-13.7%	-7.0%	2.3%	8.0%	0.0%
NC(N)=N/N=C/c1ccccc1OC(F)F	1.6%	0.9%	-1.9%	-0.1%	-8.5%	0.2%
